Pf growth 96h – P. falciparum growth inhibition at 96 hour, primary screen for plastid delayed-death inhibitors | P. falciparum luciferase reporter growth, 96 h | Potency, µM (highest dose often 28.7 µM), inactives show at the highest dose activity change, negative = inhibition, most hits filed as inhibitors | 320,000 compounds, 6.9% hits | AID 504834; further: potency means the concentration at half of the fitted maximal effect; on the % scale 0 is the no-effect control and ±100 the full control effect
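Compounds incubated with erythrocytes infected by luciferase-expressing P. falciparum (2% hematocrit, 0.05% parasitemia final) for 96 hours, 37 C in 5% CO2. Growth inhibition scored as decreased luciferase luminescence.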
AMA1-RON2 inh – inhibitors of Plasmodium falciparum AMA1-RON2 interaction; AlphaScreen AMA1-biotinylated RON2 peptide binding; Potency, µM (series often up to 58.2 µM), for the others: at the top dose activity change, negative = inhibition, most hits filed as inhibitors; 360,000 compounds, 0.2% hits;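 further: potency means the concentration at half of the fitted maximal effect; 0% = vehicle wells and -100% = peptide control; nearly all actives have a fitted effect of over 45% in size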
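AMA1 (3D7) with his tag at 25 nM final met compounds first, then biotinylated RON2 peptide at 25 nM; detection used donor plus acceptor beads, 10 µg/mL apiece, read by AlphaScreen after 30 min at room temperature.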
SARS PLP yeast – blocks SARS-CoV papain-like protease in a yeast assay | AID 485353 | S. cerevisiae expressing SARS-CoV PLpro, growth rescue | Potency, µM (top dose mostly 32.9 µM), without a hit: top-dose activity, positive = growth rescue, hits mostly activators | 330,000 compounds, 0.19% hits; calls by dose curve; further: potency means the concentration at half of the fitted maximal effect; 0% is about no effect; nearly all actives have a fitted effect of over 55% in size
Pf growth 48h – P. falciparum growth inhibition at 48 hours (one generation) | 310,000 compounds, 5.9% hits | Potency, µM (top dose mostly 28.7 µM), for the others: top-dose activity change, negative = inhibition, hits mostly inhibitors | P. falciparum luciferase growth in erythrocytes, 48 h | AID 504832; further: potency means the concentration at half of the fitted maximal effect; on the % scale 0 is the no-effect control and ±100 the full control effect
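Firefly luciferase activity from engineered P. falciparum reports growth; inhibitors lower the luminescent signal. Cultures contained 2% hematocrit erythrocytes at 0.1% final parasitemia.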
CHX counter – counter-screen hit for Shiga toxin inhibitors, cycloheximide; cell reporter, cycloheximide protein synthesis inhibition counterscreen; max response, %; 300,000 compounds, 12% hits; in the data active means max response mostly above about 13%, no sharp cut-off; inactive means mostly below about 14%; further: read at 38.3 µM for the half of the compounds with a filed dose; 0% is about no effect
Shiga toxin inh – Shiga toxin inhibition | 290,000 compounds, 9.2% hits | Vero cells, Shiga toxin protein synthesis inhibition reporter | inhibition, % at 38.7 µM; in the data active means inhibition mostly above about 28%, no sharp cut-off; inactive means mostly below about 43%; further: 0% is about no effect
* = called active by the depositor; i = inactive; ? = inconclusive; . = no result shown; [ ] = dose if it differs, or a comment. A selection: hits, their analogues and other compounds. The true share with any hit is near 19%. Unless noted, the call rests on the fitted dose curve; in most records, active means well fitted curve in the direction sought with a large enough effect; inconclusive means small, poorly fitted or top-dose-only effect, or another doubt; inactive means no such curve, though single readings can be large; an effect the other way counts as inactive or inconclusive.

SMILES	Pf growth 96h	AMA1-RON2 inh	SARS PLP yeast	Pf growth 48h	CHX counter	Shiga toxin inh
O=C(NCc1ccccn1)[C@@H]1CCCN1C(=O)[C@@H]1CCCN1C(=O)c1ccc(Cl)cc1	.	13%	.	.	.	.
CC1CCCN(S(=O)(=O)c2ccc(NC(=O)C3CC(=O)N(c4ccccc4)C3)cc2)C1 (stereo unspecified)	9.3µM*	-7%	7%	0%	10	12
CN(C)C(=S)Oc1ccccc1C1(C)OCCO1	.	4%	.	.	.	.
CCCn1c(N)c(C(=O)CSc2nnc(-c3c[nH]c4ccccc34)n2C2CC2)c(=O)[nH]c1=O	.	-2%	8%	.	.	.
CCCCc1nc(SCC(=O)N2CCCC2)c2c(=O)n(C)c(=O)n(C)c2n1	?	-6%	-2%	9%	2	-7
CCc1ccc(NC(=O)[C@H](C)NC(=O)C2CCN(C(=O)[C@@H](NC(=O)OC(C)(C)C)C(C)C)CC2)cc1	?	0%	1%	?	14*	53
Fc1ccccc1SCc1nnc(-c2ccccc2Br)o1	i	30%	-15%	i	53*	141*
CC1=C(C(=O)Nc2ccc(C)cc2C)C(c2ccc(Cl)cc2)n2nc(C(=O)OC(C)C)nc2N1 (stereo unspecified)	?	2%	?	32%	1	-7
CCSc1ccc(NC(=O)c2cccnc2)cc1	43%	17%	-5%	78%	34*	47
COc1ccc(NC(=O)CSc2nnc(N)s2)cc1	-24%	2%	2%	18%	-2	-3
CCOC(=O)CN1N=C(/C=C/c2ccc(C)cc2)CCC1=O	70%	-8%	6%	40%	21	47*
COc1ccc(-c2cc(C(=O)Nc3cccc(S(=O)(=O)NCc4ccco4)c3)c3ccccc3n2)cc1OC	?	-1%	1%	2.1µM*	21*	41
CCCCC(=O)N1CCN(c2nc3ccc(Cl)cc3s2)CC1	45%	16%	-5%	46%	45*	43*
CCCCN(CC)C(=O)c1cc2cc3ccc(Cl)cc3nc2o1	-18%	0%	-4%	?	33*	64*
CN1C(=O)/C(=C/c2ccc(N3CCCCCC3)o2)C(=O)NC1=S	378%	-2%	-2%	421%	40*	64*
Cc1ccc(NC(=O)c2cc3c(=O)oc4ccc(C)cc4c3s2)nc1	34%	.	1%	10%	-1	-5
CCOC(=O)C1CCCN(c2cc(=O)n(C3CCCCC3)c(=O)[nH]2)C1 (stereo unspecified)	-17%	3%	-5%	-2%	-6	-14
Cc1[nH]c2ccccc2c1C(=O)CN1CCN(C/C=C/c2ccccc2)CC1	?	10%	-2%	8.3µM*	-1	16
CCOC(=O)Cn1nc2sc3ccccc3n2c(=O)c1=O	-1%	7%	0%	-9%	1	-11
CC(C)=CCCC1=CCC(/C=N/NC(N)=O)C(C)C1 (stereo unspecified)	-16%	0%	15%	4%	5	-2
CCOC(=O)C(CCC(C)=O)C(=O)c1ccccc1 (stereo unspecified)	?	-1%	19%	20%	-1	-5
CCOC(=O)C1(C)NC(c2ccccc2F)C2C(=O)N(CC)C(=O)C21 (stereo unspecified)	13%	3%	0%	12%	4	-8
O=c1onc(-c2ccc(Cl)cc2Cl)n1-c1cccnc1	50%	13%	1%	49%	-3	-3
CC1=CC(C)(C)N2C(=O)C3(C(C#N)=C(N)OC4=C3C(=O)CC(C)(C)C4)c3cc(C)cc1c32 (stereo unspecified)	13µM*	0%	2%	.	8	-9
COC(=O)c1ccccc1NC(=O)COc1ccccc1	21%	20%	-9%	.	4	15
SMILES	Pf growth 96h	AMA1-RON2 inh	SARS PLP yeast	Pf growth 48h	CHX counter	Shiga toxin inh
CCOC(=O)c1c(C)[nH]c(C)c1C(=O)COC(=O)c1ccc(Cl)c(S(=O)(=O)NCc2ccccc2)c1	?	-2%	8%	.	5	-20
O=C(N=C1c2ccccc2CN1c1ccccc1)c1cccc([N+](=O)[O-])c1	85%	-3%	-20%	67%	18*	35
Cn1c(SCC(=O)N2CCN(S(=O)(=O)c3ccccc3)CC2)nc2ccccc21	?	5%	-5%	?	10	-18
CCOc1ccc(-c2nc3ccccc3c(=O)o2)cc1	22%	-6%	-2%	122%	15*	21
CS(=O)(=O)N(CC(=O)NCc1ccncc1)C1CCCCC1	20%	4%	0%	11%	8	-8
CCOC(=O)N1CCN(C(=O)c2cc(COc3cccc(C(C)=O)c3)on2)CC1	-10%	-9%	-3%	-9%	41*	45
O=C(c1cc2ccccc2[nH]1)N(Cc1cccnc1)CC1CCCN(C2CCCCC2)C1 (stereo unspecified)	?	-6%	-3%	10µM*	15*	10
COc1ccc(/C=C/C(=O)Oc2ccc(/C=N/NC(=O)COc3c(C)cccc3C)cc2)cc1	?	.	9%	?	3	-8
O=C(COc1ccccc1Cl)NC1CC1	?	-2%	0%	22%	12	92*
C=CCSc1nc2sc3c(c2c(=O)n1CC)CCC3	?	2%	-1%	23%	-4	-8
CCc1cccc(NC(=O)CCCn2c(=O)[nH]c3ccsc3c2=O)c1	2.9µM*	-1%	-2%	-7%	-4	-3
CCCCOCCCNC(=O)C[C@@H]1C[C@@]2(C(=O)OCC)CCCC=C2N(CCc2ccc(OC)c(OC)c2)C1=O	.	-17%	.	.	.	.
CCn1c(C)nc2cc(C(=O)N/N=C/c3ccccc3C)ccc21	?	24%	0%	-5%	41*	133*
O=C(NS(=O)(=O)Oc1cccc(Cl)c1Cl)OC[C@@H]1CCCN2CCCCC12 (stereo partly specified)	?	6%	1%	-21%	-2	-2
CC(C)c1ccc(/C=N/NC(=O)c2nnn(-c3nonc3N)c2CN2CCOCC2)cc1	0%	22%	6%	-10%	-4	35
CC1(C)CC(NC(=O)COc2ccc(Br)cc2Cl)CC(C)(C)N1	-22%	-1%	-1%	-9%	3	-18
C[C@H](NC(=O)c1nc[nH]c1C(=O)N[C@@H](CCCCNC(=O)OC(C)(C)C)C(=O)OC(C)(C)C)c1ccccc1	?	125%	1%	10µM*	9	-6
COCCCNC(=O)CCn1c(=O)c2ccccc2n(CC(=O)Nc2c(C)cccc2C)c1=O	9.3µM*	5%	4%	8%	-2	-2
CCOc1ccc(C(=O)NCC(=O)NNC(=O)CN(C)S(=O)(=O)c2ccc(Cl)cc2)cc1OCC	.	62%[11.6 µM]	.	.	.	.
COc1ccccc1NS(=O)(=O)c1ccc(C)c(C(=O)NCC2(N(C)C)CCCCC2)c1	?	2%	-4%	?	.	.
COCCC(=O)N1CCC(Oc2ccc(C(=O)N3CCCCC3CCO)cc2)CC1 (stereo unspecified)	4.7µM*	9%	-6%	-21%	17	11
